Measurements reported in PubChem BioAssay (Tox21).
Values joined by “and” are separate entries in the source; they are usually repeats but may differ in a detail not shown here. Equal values may be shown once. Records with an inconclusive call do not appear. A call without a number means that no potency is given here. A structure can be active in one record and inactive in another. Active and inactive are the calls of the source. The call rests on the fitted dose curve; in most records, active means well fitted curve in the direction sought with a large enough effect in the repeat runs; inconclusive means weak or mixed curves; inactive means no such curve, though single readings can be large; an effect the other way counts as inactive or inconclusive.

Experiment: A CellTox Green Cytotoxicity Assay to monitor cytotoxicity in HEK293 cells - 0 hour (AID 1224869)
Details: CellTox Green fluorescence; series mostly up to 76.8 µM; cytotoxicity: at the top concentration
Method in brief: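 Real-time, in one plate: 600 HEK293 cells/well with dead-cell DNA dye, pinned compound after 5 h, 37 C incubation over 40 h; viable cells give no appreciable fluorescence.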
Further: nearly all actives have a fitted effect of over 50% in size.
Potency means the concentration at half of the fitted maximal effect.

Structure (SMILES) | cytotoxicity | Potency
CCCCC/C=C/C=C/C=O | 0.495% (inactive) | 
CC(CCC(=O)O)(c1ccc(O)cc1)c1ccc(O)cc1 |  | inactive
CC(=O)O[C@]1(C(C)=O)CC[C@H]2[C@@H]3C=C(Cl)C4=CC(=O)[C@@H]5C[C@@H]5[C@]4(C)[C@H]3CC[C@@]21C |  | inactive
CCCc1c(OCCCCc2nn[nH]n2)ccc(C(C)=O)c1O |  | inactive
c1ccc2c(c1)c1cccc3ccc4cccc2c4c31 |  | inactive
c1ccc2sc(SSN3CCOCC3)nc2c1 |  | inactive
O=C(/C=C/C=C/c1ccc2c(c1)OCO2)N1CCCCC1 |  | inactive
COC(=O)C1=C(C)NC(C)=C(C(=O)OCCN(C)Cc2ccccc2)C1c1cccc([N+](=O)[O-])c1 (stereo unspecified) |  | inactive
CNCCCC12CCC(c3ccccc31)c1ccccc12 |  | inactive
O=C(Nc1ccc([N+](=O)[O-])cc1Cl)c1cc(Cl)ccc1O |  | inactive
CC(=O)Oc1ccccc1C(=O)Nc1ncc([N+](=O)[O-])s1 |  | inactive
Cc1c(OCC(F)(F)F)ccnc1CS(=O)c1nc2ccccc2[nH]1 (stereo unspecified) |  | inactive
Nc1ncnc2nc[nH]c12 |  | inactive
CN(C)c1nc(N(C)C)nc(N(C)C)n1 |  | inactive
CN1C(C(=O)Nc2ccccn2)=C(O)c2ccccc2S1(=O)=O |  | inactive
CC(C)OC(=O)C(C)(C)Oc1ccc(C(=O)c2ccc(Cl)cc2)cc1 |  | inactive
Nc1ccc(S(=O)(=O)Nc2cnc3ccccc3n2)cc1 |  | inactive
CC(C)(C)NC(=O)[C@H]1CC[C@H]2[C@@H]3CC[C@H]4NC(=O)C=C[C@]4(C)[C@H]3CC[C@]12C |  | inactive
Cc1ccc(C(=O)c2cc(O)c(O)c([N+](=O)[O-])c2)cc1 |  | inactive
CC(C)=CCC/C(C)=C\CO |  | inactive

Structure (SMILES) | cytotoxicity | Potency
Cc1[nH]c(=O)c(C#N)cc1-c1ccncc1 |  | inactive
CN(C)CCC=C1c2ccccc2CCc2ccccc21 |  | inactive
C#C[C@]1(O)CC[C@H]2[C@@H]3CCC4=Cc5oncc5C[C@]4(C)[C@H]3CC[C@@]21C |  | inactive
CN(C)CCN(Cc1cccs1)c1ccccn1 |  | inactive
O=C1OC2(c3cc(Br)c(O)c(Br)c3Oc3c2cc(Br)c(O)c3Br)c2c(Cl)c(Cl)c(Cl)c(Cl)c21 |  | 43.7 µM (active) and 26.5 µM (active)
O=[N+]([O-])c1ccc2c(c1)Cc1ccccc1-2 |  | inactive
O=C(O)c1ccccc1Nc1cccc(C(F)(F)F)c1 |  | inactive
S=C(NC1CCCCC1)NC1CCCCC1 |  | inactive
COc1cccc2c1C(=O)c1c(O)c3c(c(O)c1C2=O)C[C@@](O)(C(=O)CO)C[C@@H]3O[C@H]1C[C@H](N)[C@H](O)[C@H](C)O1 |  | inactive
c1cc(N(CC2CO2)CC2CO2)ccc1OCC1CO1 (stereo unspecified) |  | inactive
C[C@]12CCC(=O)C=C1CC[C@@H]1[C@@H]2C(=O)C[C@@]2(C)[C@H]1CC[C@]2(O)C(=O)CO |  | inactive
Cc1cc2nc3c(=O)[nH]c(=O)nc-3n(C[C@H](O)[C@H](O)[C@H](O)CO)c2cc1C |  | 43.2 µM (active) and 40.5 µM (active) and 11.7 µM (active)
Nc1ccc(Nc2ccccc2)cc1 |  | inactive
CCCCc1oc2ccccc2c1C(=O)c1cc(I)c(OCCN(CC)CC)c(I)c1 |  | inactive
Nc1ccccc1N |  | 50.1 µM (active)
Cc1cccc(N(C)C(=S)Oc2ccc3ccccc3c2)c1 |  | inactive
Oc1ccc(O)cc1 |  | inactive
Brc1cc(Oc2cc(Br)c(Br)c(Br)c2Br)c(Br)c(Br)c1Br |  | inactive
O=C(c1ccc(OCCN2CCCCC2)cc1)c1c(-c2ccc(O)cc2)sc2cc(O)ccc12 |  | inactive

Experiment: qHTS RealTime-Glo MT Cell Viability Assay in HepG2 cells - 40 hour (AID 1224870)
Details: RealTime-Glo luminescence; series mostly up to 76.8 µM; activity change, negative = cytotoxic: at the top concentration
Method in brief: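 HepG2 cells mixed with RealTime-Glo MT reagents (NanoLuc plus cell-permeant prosubstrate) were seeded at 600 cells/well, incubated 5 h at 37 C/5% CO2, then pinned with compounds in DMSO; nonlytic luminescence tracked viability during 40 h treatment.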

Structure (SMILES) | Potency | activity change, negative = cytotoxic
CCCCC/C=C/C=C/C=O | inactive | 
CC(CCC(=O)O)(c1ccc(O)cc1)c1ccc(O)cc1 | inactive | 
CC(=O)O[C@]1(C(C)=O)CC[C@H]2[C@@H]3C=C(Cl)C4=CC(=O)[C@@H]5C[C@@H]5[C@]4(C)[C@H]3CC[C@@]21C | inactive | 
CCCc1c(OCCCCc2nn[nH]n2)ccc(C(C)=O)c1O | inactive | 
c1ccc2c(c1)c1cccc3ccc4cccc2c4c31 | inactive | 
c1ccc2sc(SSN3CCOCC3)nc2c1 | inactive and 54.9 µM (active) | 
O=C(/C=C/C=C/c1ccc2c(c1)OCO2)N1CCCCC1 | inactive | 
COC(=O)C1=C(C)NC(C)=C(C(=O)OCCN(C)Cc2ccccc2)C1c1cccc([N+](=O)[O-])c1 (stereo unspecified) | 43.4 µM (active) | 
CNCCCC12CCC(c3ccccc31)c1ccccc12 | 38.9 µM (active) and 26.8 µM (active) | 
CC(=O)Oc1ccccc1C(=O)Nc1ncc([N+](=O)[O-])s1 |  | -18.2% (inactive)
Cc1c(OCC(F)(F)F)ccnc1CS(=O)c1nc2ccccc2[nH]1 (stereo unspecified) | inactive | 
Nc1ncnc2nc[nH]c12 | inactive | 
CN(C)c1nc(N(C)C)nc(N(C)C)n1 | inactive | 
CN1C(C(=O)Nc2ccccn2)=C(O)c2ccccc2S1(=O)=O | inactive | 
CC(C)OC(=O)C(C)(C)Oc1ccc(C(=O)c2ccc(Cl)cc2)cc1 | inactive | 
Nc1ccc(S(=O)(=O)Nc2cnc3ccccc3n2)cc1 | inactive | 
CC(C)(C)NC(=O)[C@H]1CC[C@H]2[C@@H]3CC[C@H]4NC(=O)C=C[C@]4(C)[C@H]3CC[C@]12C | inactive | 
Cc1ccc(C(=O)c2cc(O)c(O)c([N+](=O)[O-])c2)cc1 |  | -10.6% [at 35.3 µM] (inactive)
CC(C)=CCC/C(C)=C\CO | inactive | 

Structure (SMILES) | Potency | activity change, negative = cytotoxic
Cc1[nH]c(=O)c(C#N)cc1-c1ccncc1 | inactive | 
CN(C)CCC=C1c2ccccc2CCc2ccccc21 | inactive and 54.9 µM (active) | 
CN(C)CCN(Cc1cccs1)c1ccccn1 | inactive | 
O=C1OC2(c3cc(Br)c(O)c(Br)c3Oc3c2cc(Br)c(O)c3Br)c2c(Cl)c(Cl)c(Cl)c(Cl)c21 | inactive | 
O=[N+]([O-])c1ccc2c(c1)Cc1ccccc1-2 | inactive | 
O=C(O)c1ccccc1Nc1cccc(C(F)(F)F)c1 | inactive | 
S=C(NC1CCCCC1)NC1CCCCC1 | inactive | 
COc1cccc2c1C(=O)c1c(O)c3c(c(O)c1C2=O)C[C@@](O)(C(=O)CO)C[C@@H]3O[C@H]1C[C@H](N)[C@H](O)[C@H](C)O1 | 0.952 µM (active) | 
c1cc(N(CC2CO2)CC2CO2)ccc1OCC1CO1 (stereo unspecified) |  | 3.79% (inactive)
C[C@]12CCC(=O)C=C1CC[C@@H]1[C@@H]2C(=O)C[C@@]2(C)[C@H]1CC[C@]2(O)C(=O)CO | inactive | 
Cc1cc2nc3c(=O)[nH]c(=O)nc-3n(C[C@H](O)[C@H](O)[C@H](O)CO)c2cc1C | inactive | 
Nc1ccc(Nc2ccccc2)cc1 | inactive | 
CCCCc1oc2ccccc2c1C(=O)c1cc(I)c(OCCN(CC)CC)c(I)c1 | 39.2 µM (active) | 
Nc1ccccc1N | inactive | 
Cc1cccc(N(C)C(=S)Oc2ccc3ccccc3c2)c1 | inactive | 
Oc1ccc(O)cc1 | inactive | 
Brc1cc(Oc2cc(Br)c(Br)c(Br)c2Br)c(Br)c(Br)c1Br | inactive | 
O=C(c1ccc(OCCN2CCCCC2)cc1)c1c(-c2ccc(O)cc2)sc2cc(O)ccc12 | 54.9 µM (active) and inactive | 
